Data: PubChem BioAssay AID722 (NMMLSC, 2007)
The campaign covered roughly 1,300 compounds. About 40 (3%) were called active. The entries come from a sample that favours actives as a whole. Unmarked numbers belong to inactive results. Rule as the data show it: active = inhibition above about 30%; inactive = the rest.

Target: fMet-Leu-Phe receptor (Homo sapiens) (UniProt P21462)
Test: human FPR1 ligand displacement screen – cell-based, flow cytometry, SAR analysis, primary screen (AID 722)
Details: FPR-expressing cells, fluorescent ligand binding inhibition, active compounds read high, concentration not given here

Sequence of fMet-Leu-Phe receptor (Homo sapiens) (P21462 whole entry, looked up): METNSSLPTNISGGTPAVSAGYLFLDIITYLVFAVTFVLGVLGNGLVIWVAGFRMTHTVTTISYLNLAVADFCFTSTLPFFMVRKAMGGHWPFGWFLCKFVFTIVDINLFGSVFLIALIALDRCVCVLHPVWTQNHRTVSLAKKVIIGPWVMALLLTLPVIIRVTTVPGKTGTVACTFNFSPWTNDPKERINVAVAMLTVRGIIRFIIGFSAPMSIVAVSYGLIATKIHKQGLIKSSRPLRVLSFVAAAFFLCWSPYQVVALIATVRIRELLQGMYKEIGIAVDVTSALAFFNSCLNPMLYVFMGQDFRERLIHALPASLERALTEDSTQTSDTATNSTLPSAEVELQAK

Compound | inhibition
O=C(C(Cc1ccccc1)N1Cc2ccccc2C1=O)N1CCCCCC1 (stereo unspecified) | 0.8%
COc1ccccc1-c1c(C(F)(F)F)oc2cc(OC(=O)c3ccccc3C)ccc2c1=O | 2.7%
Cc1ccc(/C(O)=C2\C(=O)C(=O)NC2c2ccc(F)cc2)cc1 (stereo unspecified) | 10%
CCCC(=O)N(Cc1ccco1)S(=O)(=O)c1cccc2cccnc12 | 97.6% (active)
CCOC(=O)c1c(NC(=O)c2cccc(F)c2)sc2c1CCCC2 | -4%
O=C1C(=O)N(Cc2cccnc2)C(c2ccc(Cl)cc2)/C1=C(\O)c1ccccc1 (stereo unspecified) | 8.1%
COc1ccc(C(=O)Oc2ccc3c(=O)c(-c4ccc(OC)c(OC)c4)c(C(F)(F)F)oc3c2)cc1 | 9.4%
CCCCc1c(O)nc(SCCN(C)C)n(-c2ccccc2)c1=O | -1%
CCOC(=O)c1c(NC(=O)c2cc3ccccc3o2)sc2c1CCC(C)C2 (stereo unspecified) | -1.7%
CCc1c(C)nc2c(C#N)c[nH]n2c1=O | 0.5%
Cn1c2c(c(=O)n3ncc(C(=O)O)c13)CN(Cc1ccccc1)CC2 | -6.5%
O=C(C1=C(O)C(=O)N(CCCn2ccnc2)C1c1ccc(Cl)cc1)c1cccs1 (stereo unspecified) | 19.5%
Cc1cccc(C(=O)N(C(=O)c2cccc(C)c2)c2ncccn2)c1 | -8.2%
COc1ccc(NC(=O)C(NC(=O)Cc2cccs2)c2ccccc2)cc1 (stereo unspecified) | -2.6%
COc1ccc(Oc2c(C(F)(F)F)oc3cc(OC(=O)c4ccco4)ccc3c2=O)cc1 | 9.6%
Cc1nc2c(C(=O)N3CCCCC3)c[nH]n2c(=O)c1Cc1ccccc1F | -4.3%

Compound | inhibition
COCCCN1C(=O)C(=O)/C(=C(/O)c2ccccc2)C1c1cc(OC)ccc1OC (stereo unspecified) | 11.4%
CC(C)CN1C(=O)c2ccccc2C(C(=O)N2CCCC2)C1c1cccs1 (stereo unspecified) | 4.5%
CCOC(=O)c1c(NC(=O)Cc2ccccc2)sc2c1CCCCC2 | -0.4%
COc1ccc(C2NC(=O)C(=O)/C2=C(\O)c2ccc(Cl)cc2)cc1 (stereo unspecified) | -4.8%
Cc1cccc(C2CC(=O)NC3=C2C(=O)CC(c2cccs2)C3)c1 (stereo unspecified) | 33.7% (active)
CCc1c(C)nc2c(-c3ccc(OC)cc3)c(C)[nH]n2c1=O | 12.9%
COc1ccc(C2C(C(=O)c3cccs3)=C(O)C(=O)N2CCN2CCOCC2)cc1 (stereo unspecified) | 9.7%
COc1ccc(/C(O)=C2\C(=O)C(=O)N(CCN3CCOCC3)C2c2ccc(Br)cc2)cc1 (stereo unspecified) | 2.9%
O=C1C(=O)N(CCO)C(c2ccc([N+](=O)[O-])cc2)/C1=C(/O)c1ccc(Cl)cc1 (stereo unspecified) | -5.4%
CCSC1=C(C#N)C(c2ccc3c(c2)OCO3)CC(=O)N1 (stereo unspecified) | -2.1%
COc1ccc(/C(O)=C2/C(=O)C(=O)N(CCc3c(C)[nH]c4ccccc34)C2c2ccc(Cl)cc2)cc1 (stereo unspecified) | 4.2%
Cc1ccc(/C(O)=C2\C(=O)C(=O)N(Cc3cccnc3)C2c2ccc(Br)cc2)cc1 (stereo unspecified) | 61.8% (active)
COC(=O)c1c(NC(=O)c2ccoc2C)sc(C)c1C | 5.4%
Cc1ccc(C2/C(=C(/O)c3ccccc3)C(=O)C(=O)N2Cc2cccnc2)cc1 (stereo unspecified) | 5.2%
CCOC(=O)c1c(NC(=O)c2ccco2)sc(C)c1C | -1.8%
